Test results from PubChem BioAssay AID743364 (National Center for Advancing Translational Sciences (NCATS), 2014).

experiment: qHTS profiling of inhibitors of Plasmodium falciparum (3D7) proliferation (acoustic dispense); conditions: P. falciparum 3D7 in erythrocytes, SYBR Green, 72 h; series mostly up to 49.8 µM; activity change: at the top concentration; active = well fitted curve in the direction sought with a large enough effect; inactive = no such curve, though single readings can be large or run the other way
From the text: Plasmodium falciparum is a virulent malarial parasite that kills 1-2 million people worldwide each year. Transmitted by mosquitoes, the sporozoite form of the parasite enters the blood stream to infect hepatocytes, where they become merozoites that infect red blood cells (erythrocytes). Within erythrocytes, merozoites begin a […] cycle of growth and division, after which the parasite is released to infect new red blood cells. Gametocytes, which form within erythrocytes as well, circulate in the bloodstream and are ingested by the mosquito, thereby completing the life cycle. To profile malarial isolates for differential chemical responses and to identify inhibitors of malarial growth, an assay that measures P. falciparum growth and replication within erythrocytes was employed. This assay uses a DNA binding fluorescent dye (SYBR Green) to detect parasite DNA following cell lysis. Because mature erythrocytes lack DNA, only Plasmodium-derived DNA is detected.
The SYBR Green viability assay was adapted from a method described previously (Plouffe et al., 2008). For screening 3 ul culture medium was dispensed into 1536 well black clear bottom plates (Aurora Biotechnologies) using a Multidrop Combi (Thermo Fisher Scientific Inc.), 23 nL of compounds in DMSO were added by an acoustic dispenser (EDC Biosystems), and 5 ul of erythrocytes infected with P. falciparum (0.3% parasitemia, 2.5% hematocrit final concentration) were added. The plates were incubated at 37 C in a humidified incubator in 5% CO2 for 72 h, and 2 ul lysis buffer (20 mM Tris HCl, 10 mM EDTA, 0.16% saponin, 1.6% triton X, 10X SYBR Green I supplied as 10,000X […] by Invitrogen) was added to each well. The plates were mixed for 25 sec with gentle shaking and incubated overnight at room temperature in the dark. The following morning, fluorescence intensity at 485(14) nm excitation and 535(25) nm emission wavelengths was measured on an EnVision (Perkin Elmer) plate reader. Plate reads were normalized relative to the control inhibitor (0.29 uM artemisinin) and vehicle (DMSO) wells present on each plate and then corrected by an algorithm using vehicle-only control plates at the beginning and end of the compound plate stack.

Activity change, inactive:
Cn1c(=O)n(-c2ccc(C(C)(C)C#N)cc2)c2c3cc(-c4cnc5ccccc5c4)ccc3ncc21 0.256%, CC(C)[C@H](C(=O)Nc1ccc(C(=O)NO)cc1)c1ccccc1 -0.681%, CCCC[C@@H]1C[C@@H](C(=O)NC([C@H](C)Cl)[C@H]2O[C@H](S)[C@H](O)[C@@H](O)[C@@H]2O)N(C)C1 (stereo not given in full) 39.1%, C#Cc1cccc(Nc2ncnc3cc(OC)c(OCCCCCCC(=O)NO)cc23)c1 -0.748%, CC[C@@]1(O)C[C@H](O[C@H]2C[C@H](N(C)C)[C@H](O[C@H]3C[C@H](O)[C@H](O[C@H]4CCC(=O)[C@H](C)O4)[C@H](C)O3)[C@H](C)O2)c2c(cc3c(c2O)C(=O)c2c(O)cccc2C3=O)[C@@H]1C(=O)OC -2.95%, C=CCn1c(=O)c2cnc(Nc3ccc(N4CCN(C)CC4)cc3)nc2n1-c1cccc(C(C)(C)O)n1 -0.259%, COc1ccc2nc3cc(Cl)ccc3c(Nc3cc(CN4CCCC4)c(O)c(CN4CCCC4)c3)c2n1 -4.07%, NC1CCC(Nc2nc(Nc3ccc(C(=O)N4CCCCC4)cc3)c3ncn(-c4cccc(F)c4)c3n2)CC1 (stereo not given) -1.28%, COc1ncc(-c2ccc3nccc(-c4ccnnc4)c3c2)cc1NS(=O)(=O)c1ccc(F)cc1F -1.7%, CCN(CC)CCNC(=O)c1c(C)[nH]c(C=C2C(=O)Nc3ccc(F)cc32)c1C 9.21% [at 100 µM], C[C@H](Cn1cnc2c(N)ncnc21)OCP(=O)(O)O 0.919%, Cn1c2ccccc2c2c3c(c4c5ccccc5n(CCC#N)c4c21)CNC3=O 26.1%, COC1=C2C[C@@H](C)C[C@H](OC)[C@@H](O)[C@@H](C)C=C(C)[C@H](OC(N)=O)[C@@H](OC)C=CC=C(C)C(=O)NC(=CC1=O)C2=O -1.59%, CO[C@H]1C=CC=C(C)C(=O)NC2=CC(=O)C(NCCN(C)C)=C(C[C@@H](C)C[C@H](OC)[C@@H](O)[C@@H](C)C=C(C)[C@@H]1OC(N)=O)C2=O 111%, CC[C@H]1OC(=O)[C@H](C)C(=O)[C@H](C)[C@@H](O[C@H]2O[C@H](C)C[C@H](N(C)C)[C@@H]2O)[C@](C)(OC)C[C@@H](C)C(=O)[C@H](C)[C@H]2N(CCCCn3cnc(-c4cccnc4)c3)C(=O)O[C@]12C 0.612%, COc1ccc(-c2ccc3ncc4c(c3c2)n(-c2ccc(N3CCNCC3)c(C(F)(F)F)c2)c(=O)n4C)cn1 -0.783%, C=C[C@@H]1CN2CC[C@@H]1C[C@H]2[C@H](O)c1ccnc2ccc(OC)cc12 0.819%, COC(=O)[C@]12CCC(C)(C)C[C@@H]1[C@@H]1C(=O)C=C3[C@@]4(C)C=C(C#N)C(=O)C(C)(C)[C@@H]4CC[C@@]3(C)[C@]1(C)CC2 58.1%, C[C@H]1c2cccc(O)c2C(O)=C2C(=O)[C@]3(O)C(O)=C(C(N)=O)C(=O)[C@@H](N(C)C)[C@@H]3[C@@H](O)[C@@H]21 -0.335%, CN(C(=O)OC(C)(C)C)[C@@H](Cc1ccc(O[S+](=O)([O-])c2cccc3cnccc23)cc1)C(=O)N1CCN(C(=O)OCc2ccccc2)CC1 0.844%, CCN(CC)Cc1cc(Nc2ccnc3cc(Cl)ccc23)ccc1O -0.785% [at 23.2 µM], CCNC(=O)c1noc(-c2cc(C(C)C)c(O)cc2O)c1-c1ccc(CN2CCOCC2)cc1 83.8%, C=CCNc1c(O)cc2c(O)c1C[C@@H](C)C[C@H](OC)[C@@H](O)[C@@H](C)C=C(C)[C@H](OC(N)=O)[C@@H](OC)C=CC=C(C)C(=O)N2 -1.45%, CC(=NNC(=S)N1CCC1)c1ccccn1 -1.01%, CC(C)N=C(N)N=C(N)Nc1ccc(Cl)cc1 0.148%, C[C@H]1Cc2c([nH]c3cc(Cl)c(F)cc23)[C@@]2(N1)C(=O)Nc1ccc(Cl)cc12 -3.95%, Cc1cnc(Nc2ccc(CN3CCOCC3)cc2)nc1Nc1cccc(S(=O)(=O)NC(C)(C)C)c1 -2.12%, Nc1ccc(-c2ccc3ncc4ccc(=O)n(-c5cccc(C(F)(F)F)c5)c4c3c2)cn1 -7.03%, COC(=O)c1ccc2c(C(=Nc3ccc(N(C)C(=O)CN4CCN(C)CC4)cc3)c3ccccc3)c(O)[nH]c2c1 25.2%, CCOC(=O)[C@H](CCc1ccccc1)N[C@H]1CS[C@H](c2cccs2)CN(CC(=O)O)C1=O 1.24%, C[C@@H]1CCC2[C@@H](C)[C@@H](O)O[C@@H]3O[C@@]4(C)CC[C@@H]1[C@@]23OO4 (stereo not given in full) -0.572%, O[C@H](c1cc(C(F)(F)F)nc2c(C(F)(F)F)cccc12)[C@H]1CCCCN1 0.467% [at 23.2 µM], CC[C@@]1([C@@H]2O[C@@H]([C@H]3O[C@@](O)(CO)[C@H](C)C[C@H]3C)C[C@H]2C)CC[C@H]([C@]2(C)CC[C@]3(C[C@H](O)[C@@H](C)[C@@H]([C@@H](C)[C@@H](OC)[C@H](C)C(=O)O)O3)O2)O1 -0.944% [at 23.2 µM], Cn1cc(CNCC2CCN(c3ncc(C(=O)NO)cn3)CC2)c2ccccc21 -1.05%, CCN[C@H]1C[C@H](C)S(=O)(=O)c2sc(S(N)(=O)=O)cc21 -1.4%, FC(F)c1nc2ccccc2n1-c1nc(N2CCOCC2)nc(N2CCOCC2)n1 4.59%, CCN(CC)CCCC(C)Nc1ccnc2cc(Cl)ccc12 (stereo not given) -1.35%, CO[C@H]1O[C@@H]2O[C@@]3(C)CC[C@@H]4[C@@H](C)CC[C@@H]([C@H]1C)[C@@]24OO3 -0.464%, COc1ccc(-c2cc3c(C)nc(N)nc3n(C3CCC(OCCO)CC3)c2=O)cn1 (stereo not given) -1.59%, CC1(CN2CCC(n3c(=O)[nH]c4ccccc43)CC2)OCc2ccccc2-n2cccc21 (stereo not given) -0.657%
